Assay results taken from PubChem BioAssay AID1240 (Sanford-Burnham Center for Chemical Genomics, 2008).
Out of some 50,000 compounds screened, about 800 (1.6%) showed an effect of 50% or more. This is one part of a sample in which strong results are shown more often than they occur.

Biological target: Bcl-2-like protein 10 (Homo sapiens) (UniProt Q9HD36)
Assay: Phenotype converters, Bcl-B/TR3 peptide binding displacement, primary biochemical FP (AID 1240);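 note: 0% = Bcl-B with tracer peptide and DMSO and 100% = tracer peptide lacking Bcl-B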
Details: GST-Bcl-B / FITC-TR3 peptide fluorescence polarization; stronger effect = higher value; compound at 3.75 mg/L

Sequence of Bcl-2-like protein 10 (Homo sapiens) (Q9HD36 whole entry, looked up): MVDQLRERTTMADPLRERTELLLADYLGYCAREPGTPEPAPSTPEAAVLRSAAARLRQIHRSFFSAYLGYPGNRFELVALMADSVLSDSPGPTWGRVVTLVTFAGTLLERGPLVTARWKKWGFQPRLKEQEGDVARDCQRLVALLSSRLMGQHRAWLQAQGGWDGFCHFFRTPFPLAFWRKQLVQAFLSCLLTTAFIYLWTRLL

First: COc1ccccc1/C=C/C(=O)c1ccc(F)cc1
Second: COc1ccc(/C=C/C(=O)O)cc1S(=O)(=O)NCc1ccccc1
The displacement of the first is lower: -0.2% for the first, 7.2% for the second.

Going from COc1ccc(CN2CCN(C3CCN(Cc4ccccc4)CC3)CC2)cc1Br to COc1cccc(CN2CCN(Cc3cccnc3)CC2)c1, the displacement falls from -9.1% to -13.5%.

Compared with CCOC(=O)C1C(=O)NCC2CCCC21 (configuration not stated), CN(C)CCOC(=O)C12CCC3CC(CC(C3)C1)C2 is higher in displacement: 4.6% for the first, 11.3% for the second.

First: O=C(CN1C(=O)c2ccccc2C1=O)Nc1cc(Cl)ccc1C(=O)O
Second: CC(C)C(=O)Nc1ccc(Cl)cc1C(=O)O
The displacement of the first is lower: -6.4% for the first, 8.1% for the second.

Compared with CCOC(=O)c1ccc(NC(=O)CC)cc1, COC(=O)c1ccc(/C=N/NC(=O)CCc2c(C)n[nH]c2C)cc1 is lower in displacement: 4.7% for the first, 4.2% for the second.

First: CCOC(=O)c1c(C)[nH]c(N=Nc2ccc(C)cc2)c1C
Second: CC(=O)NC1=NC(=O)/C(=C/c2ccc(C)cc2)S1
The displacement of the first is lower: 2.4% for the first, 118% for the second.

First: CC(=O)NC1=NC(=O)/C(=C\c2cccc(F)c2)S1
Second: CC(=O)NC1=NC(=O)/C(=C\c2cccc([N+](=O)[O-])c2)S1
The displacement of the first is higher: -29.1% for the first, -42.2% for the second.

First: CC(=O)NC1=NC(=O)/C(=C\c2ccccc2Cl)S1
Second: CC(=O)NC1=NC(=O)/C(=C\c2cccs2)S1
The displacement of the first is lower: 14% for the first, 109% for the second.

Going from CC(=O)NC1=NC(=O)/C(=C\c2ccc(C(C)(C)C)cc2)S1 to Cc1cccc(/C=C2/SC(=S)N(Cc3ccccc3)C2=O)c1, the displacement rises from 11.4% to 13.4%.

First: O=C(Nc1ccc(F)c(Cl)c1)c1cc([N+](=O)[O-])ccc1Cl
Second: CCOc1ccc(C(=O)Nc2cccc(C(F)(F)F)c2)cc1Cl
The displacement of the first is higher: -10.3% for the first, -12% for the second.

Compared with COc1ccc(/C(C)=N/NC(=O)CN(c2ccc(C)cc2)S(=O)(=O)c2ccccc2)cc1OC, COc1ccc2ccccc2c1C=Nc1ccc(C)c(I)c1 is lower in displacement: 3.8% for the first, -9.7% for the second.

Compared with CC(C)C(=O)Nc1ccc(I)cc1Cl, Cc1cc(OCC(O)CNC(C)C)cc(C)c1Cl (configuration not stated) is lower in displacement: 11.1% for the first, 3.1% for the second.

First: O=C(c1cccnc1)N(Cc1ccccc1)Cc1ccccc1
Second: CC1=C(C(=O)OCCc2ccccc2)C(c2ccccc2Cl)CC(=O)N1 (configuration not stated)
The displacement of the first is higher: 6% for the first, -7.2% for the second.

First: O=C(Nc1cccnc1)c1ccc(-c2ccc(Br)cc2)o1
Second: O=C(Nc1ccc(Cc2ccncc2)cc1)c1ccc(-c2ccc(Br)cc2)o1
The displacement of the first is lower: -5.1% for the first, 109% for the second.

Compared with O=C(NC(=S)Nc1ccc(-c2nc3ncccc3o2)cc1)c1ccco1, O=C(NC(=S)Nc1ccc(-c2nc3ccccc3o2)cc1)c1ccco1 is lower in displacement: 112% for the first, 11.6% for the second.

First: COc1cc(NC(=O)c2ccc(-c3ccc(Br)cc3)o2)ccc1NC(=O)c1ccco1
Second: COc1cc(NC(=O)c2ccc(-c3ccc(Cl)cc3)o2)ccc1NC(=O)c1ccco1
The displacement of the first is higher: 158% for the first, -6.5% for the second.

Compared with O=C(Nc1ccc(Cc2ccncc2)cc1)c1ccc(Br)o1, O=C(Nc1ccc(-c2nc3ncccc3o2)cc1)c1ccc(Br)o1 is lower in displacement: 13.1% for the first, -1.9% for the second.

Compared with O=C(Nc1ccc(-c2nc3ncccc3o2)cc1)c1ccc(-c2cccc(Cl)c2)o1, O=C(Nc1ccc(-c2nc3ncccc3o2)cc1)c1ccc(-c2ccc(Br)cc2)o1 is higher in displacement: 14.3% for the first, 88.1% for the second.

First: Cc1c(NC(=S)NC(=O)c2ccco2)cccc1-c1nc2ncccc2o1
Second: Cc1ccc(C(=O)Nc2ccc(-c3nc4ncccc4o3)cc2)cc1C
The displacement of the first is lower: 9.2% for the first, 21.5% for the second.

First: Cc1cc(NC(=O)c2ccc(-c3ccc(Br)cc3)o2)ccc1NC(=O)c1ccco1
Second: N#C/C(=C\c1ccc(-c2ccc(Br)cc2)o1)c1nc2ccccc2[nH]1
The displacement of the first is lower: -2.6% for the first, 2.1% for the second.

Going from Cc1ccccc1C(=O)O/N=C(\N)c1cccc([N+](=O)[O-])c1 to Cc1ccc([N+](=O)[O-])cc1-c1ccc(/C=C(\C#N)c2nc3ccccc3[nH]2)o1, the displacement rises from -7.1% to -0.7%.

Compared with Clc1ccc(OCCCN2CCCCC2)cc1, COc1ccccc1OCCCN1CCOCC1 is higher in displacement: -10% for the first, -1.3% for the second.

Compared with COc1ccc(C2CC(O)C(C)C(c3ccc(OC)cc3)N2)cc1 (configuration not stated), COc1ccc(-c2cc(=O)oc3cc(OC(C)=O)ccc23)cc1 is lower in displacement: 7.8% for the first, -5.1% for the second.

Compared with CC(=O)N(c1ccccc1)c1nnc(C)s1, O=C(Nc1ccccc1)Nc1nnc(Cc2cccc(Br)c2)s1 is higher in displacement: -0.3% for the first, 1.9% for the second.

First: O=C1NC(=O)N(c2ccccc2F)C(=O)/C1=C/c1ccc(I)o1
Second: NC(=O)Cn1cc(/C=C2\C(=O)NC(=O)N(Cc3ccccc3)C2=O)c2ccccc21
The displacement of the first is higher: 34.5% for the first, 17% for the second.

First: CCN(CC)c1ccc(/C=C(\C#N)C(=O)Nc2ccc(OC)cc2)c(OC)c1
Second: CCN(CC)c1ccc(C=C(C#N)C#N)c(OC)c1
The displacement of the first is lower: -6.6% for the first, 91.5% for the second.

Going from CCN(CC)c1ccc(C=C(C(C)=O)C(C)=O)c(OC(C)=O)c1 to N#C/C(=C/c1ccc(-c2ccc3c(c2)C(=O)NC3=O)o1)C(N)=O, the displacement rises from 48.6% to 140%.

Compared with O=C(Cn1cc(/C=C2/C(=O)NC(=S)N(c3ccccc3)C2=O)c2ccccc21)Nc1ccccc1, O=C(Cn1cc(C=C2C(=O)NC(=S)NC2=O)c2ccccc21)Nc1ccccc1 is lower in displacement: 143% for the first, 130% for the second.

First: COc1ccc(N2C(=O)/C(=C/c3cn(Cc4ccccc4)c4ccccc34)C(=O)NC2=S)cc1
Second: O=C(Cn1cc(/C=C2\SC(=S)NC2=O)c2ccccc21)Nc1ccccc1
The displacement of the first is higher: 25% for the first, -11.9% for the second.

Compared with O=C(Cn1cc(/C=C2\NC(=S)NC2=O)c2ccccc21)Nc1ccccc1, CCOc1ccccc1C(=O)Nc1ccc(N2CCOCC2)cc1 is higher in displacement: -41.9% for the first, 3.2% for the second.

Compared with CC(C)(C)c1csc(N/N=C/c2ccccn2)n1, CCOc1cc(/C=N/n2cnnc2)ccc1OCCOc1ccc(Br)cc1 is higher in displacement: -6.6% for the first, 19.3% for the second.

Compared with OCCNCCOc1cccc(Cl)c1Cl, N#C/C(=C\c1ccc(-c2ccc(Cl)c(Cl)c2)o1)C(N)=O is higher in displacement: 2.8% for the first, 7.8% for the second.

First: O=C1C2C3C=CC(O3)C2C(=O)N1c1ccccc1I (configuration not stated)
Second: N#C/C(=C\c1ccc(-c2ccc3c(c2)COC3=O)o1)C(N)=O
The displacement of the first is higher: 17.8% for the first, -10.4% for the second.

Compared with Nc1nc2nc(C(F)(F)C(F)(F)C(F)(F)C(F)(F)F)cc(=O)n2[nH]1, N#C/C(=C\c1ccc(-c2ccc3c(c2)COC3=O)o1)c1nc2ccccc2[nH]1 is higher in displacement: -1.7% for the first, 58.6% for the second.

Compared with COc1cc(OC)c(OC)cc1CNc1cccc(C)c1, N#CC(C#N)=Cc1ccc(-c2ccc3c(c2)COC3=O)o1 is higher in displacement: 4.3% for the first, 109% for the second.

Going from N#C/C(=C\c1ccc(-c2ccc(Br)cc2)o1)C(N)=O to N#CC(C#N)=Cc1ccc(-c2ccc(S(N)(=O)=O)cc2)o1, the displacement falls from 4.6% to -0.4%.
